A short description of this assay: qHTS Assay for Identifying a Potential Treatment of Ataxia-Telangiectasia: Secondary assay (no NCS) SAR for Probe. The source says: NIH Chemical Genomics Center [NCGC] NIH Molecular Libraries Probe Centers Network [MLPCN] MLPCN Grant: MH089030-01 Assay Submitter (PI): Wei Zheng and Yosef Shiloh Ataxia-telangiectasia (A-T) is a devastating and progressive disease for which, there is no cure. Although A-T is a multisystem disease, it is stereotyped characterized by its neurological symptoms such as truncal ataxia, due to cerebellar cortical degeneration of the Purkinje and granule cells. Other symptoms of A-T are telangiectasias (dilated blood vessels), primary immunodeficiency, marked sensitivity to ionizing radiation (IR), chromosomal instability and predisposition to cancer. The underlying genetic cause of A-T is null mutations in the ATM (A-T mutated) gene. ATM is a nuclear serine/threonine kinase that functions as a master regulator of the cellular responses to double strand breaks (DSBs) in the DNA. Upon activation by DSBs, ATM phosphorylates a plethora of downstream targets, including KAP-1 on Ser82452. […] To screen for small molecules that will compensate for the loss of ATM in cells derived from A-T patients, we monitored KAP-1 phosphorylation as a readout for ATM-like activity using an AlphaLISA assay. […]
qHTS Assay Protocol: Step,Parameter,Value,Description 1. […] Readout, EnVision, EnVision plate reader. […] EnVision protocol for 1536-well AlphaScreen read (30ms excitation, 100ms read), about 10 min/plate.
In general terms: In qHTS, concentration-response curves come from the screen itself.

Here are results for one compound from PubChem BioAssay AID504361 (National Center for Advancing Translational Sciences (NCATS), 2011).

Results filed as inconclusive are left out. Active and inactive are the calls of the source. The call rests on the fitted dose curve; in most records, active means well fitted curve in the direction sought with a large enough effect; inconclusive means small, poorly fitted or top-dose-only effect, or effect the other way, or another doubt; inactive means no such curve, though single readings can be large or run the other way.

As for `CC(=O)c1c(O)c(C)c(O)c(Cc2c(O)c3c(c(C(=O)/C=C/c4ccccc4)c2O)OC(C)(C)C=C3)c1O`, the call was inactive.
